# Reference: PubChem BioAssay (NCI)
# The panel holds about 79,000 compounds, 15% with a hit somewhere; the sample as a whole holds those more often. Values without a mark were called inactive. Activity calls are given as the source filed them. No stated cut-off is given here; in the data, active means growth inhibition above about 70%; inactive means the rest.
# Tests used:
# [1] = NCI Yeast Anticancer Drug Screen. Data for the rad50 strain (AID 155);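 further: 0% = growth of vehicle-only cultures of the same strain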; details: S. cerevisiae rad50 strain growth inhibition; at 50.0 µM; active compounds read high
# Procedure, shortened: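 Inhibition values express reduced yeast growth in compound-treated cultures relative to vehicle-treated controls.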
# [2] = NCI Yeast Anticancer Drug Screen. Data for the mec2-1 strain (AID 157); details: S. cerevisiae mec2-1 strain, at 50.0 µM, active compounds read high
# Procedure, shortened: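 Growth inhibition is read against vehicle-treated controls after compound exposure of the mec2-1 yeast strain, which is defective in DNA damage repair or cell cycle control.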
# [3] = NCI Yeast Anticancer Drug Screen. Data for the sgs1 mgt1 strain (AID 161);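 further: 0% = growth of cultures given vehicle only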; details: S. cerevisiae sgs1 mgt1 strain, at 50.0 µM, active compounds read high
# Procedure, shortened: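 Compounds are added to genetically altered yeast, and growth is compared with cultures given vehicle alone to give percent inhibition.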
# [4] = NCI Yeast Anticancer Drug Screen. Data for the cln2 rad14 strain (AID 165);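 further: 0% = growth equal to vehicle treated cultures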; details: S. cerevisiae cln2 rad14 strain, at 50.0 µM, active compounds read high
# Procedure, shortened: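 Growth inhibition, relative to vehicle-treated controls, is the read-out. The test organism is a yeast strain with defined genetic alterations, cln2 rad14.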
# [5] = NCI Yeast Anticancer Drug Screen. Data for the bub3 strain (AID 167); details: S. cerevisiae bub3 mutant strain, at 50.0 µM, active compounds read high
# Procedure, shortened: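 Steps: expose the mutant yeast strain to compound; grow alongside vehicle-treated cultures; measure growth; express inhibition against the vehicle cultures.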
# [6] = NCI Yeast Anticancer Drug Screen. Data for the mlh1 rad18 strain (AID 175); details: S. cerevisiae mlh1 rad18 strain growth inhibition; at 50.0 µM; active compounds read high
# Procedure, shortened: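 Cells of a genetically altered yeast strain, deficient in DNA damage repair, were treated with compound. Their growth was then compared with that of vehicle-treated cultures to give inhibition.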
SMILES,growth inhibition [1],growth inhibition [2],growth inhibition [3],growth inhibition [4],growth inhibition [5],growth inhibition [6]
Cc1ccc([N+](=O)[O-])c2c(NCCC[N+](C)(C)[O-])ccnc12,35.9%,-18.1%,20.6%,14.2%,-24.7%,4.4%
C[n+]1c2ccccc2c(Oc2c3ccccc3[n+](C)c3ccccc23)c2ccccc21,3.8%,11.2%,31.4%,-15.3%,-4.4%,0.1%
COC(=O)CCC(=O)Nc1cc(Cl)ccc1Cl,-2.35%,-16.1%,-0.35%,6.45%,-4.15%,6.3%
CC(=O)OC1c2ccccc2C(=O)C1(OC(C)=O)c1ccccc1 (centres undefined),0.7%,11.3%,12.7%,25.3%,-10.9%,43.9%
CC(=O)NC1C(O)C(O)C(CO)OC1n1nc(SCc2ccccc2)c(=O)[nH]c1=O (centres undefined),3.9%,11.9%,-12.9%,-5.65%,-24.4%,-36.5%
CCC(=O)C(OC(C)=O)C(OC(C)=O)C(OC(C)=O)C(COC(C)=O)OC(C)=O (centres undefined),-1.95%,-1.15%,-8.1%,27.8%,-3.95%,13.8%
CC(Cc1ccccc1)Nc1ncnc2c1ncn2C1OC(CO)CC1O (centres undefined),7.5%,2.35%,12.6%,1.6%,2.3%,-11.7%
CC(=O)Nc1ccc(N)cc1N,-1.3%,-37.8%,-17.9%,29.7%,-6.35%,13.8%
NC(CCC(=O)O)C(=O)NC(Cc1c[nH]c2ccccc12)C(=O)O (centres undefined),-12.7%,12.3%,-5.05%,-23.1%,-22.4%,-24.6%
O=C(Nc1ccc(Cl)c(Cl)c1)Oc1ccccc1Cl,-15.2%,-29.6%,-4.9%,-36%,-16.4%,-29.9%
O=c1c2c([nH]c(=S)n1-c1ccccc1)NCCC2,-13.8%,-1.25%,-11.6%,3.3%,9.55%,0.4%
NC(=S)/N=C/C1=C(O)CCCC1=O,2.05%,5.95%,16.4%,17%,14%,11.2%
FC(F)(F)c1nc(Nc2ccccc2)c2[nH]cnc2n1,-16.4%,4.55%,2.45%,-20.9%,12.2%,-4.6%
C=C(Cl)COc1ccc(OCC(=C)Cl)cc1,19.3%,-17.1%,31.8%,22.6%,42%,1.15%
CS(=O)(=O)OC1C(OCc2ccccc2)OC(CO)C(O)C1O (centres undefined),-6.1%,2.15%,-10.1%,-55.6%,-1.6%,0.55%
COc1ccc2ccccc2c1C1=NC(C)(C)CO1,-6.65%,-18.6%,2.6%,18.5%,-3.8%,-16.6%
O=c1cc(O)nc2cn[nH]n12,4.8%,-22.4%,7.65%,13.4%,-3.45%,1.6%
Cc1cc(C)cc(NC(=O)CCC(=O)C2CCC/C2=N\NC(=O)C(=O)NN)c1 (centres undefined),3.95%,-2.7%,-20.6%,2.1%,5.2%,-6.8%
COC(=O)CCOc1ccc(C)cc1,28.2%,12.9%,6.6%,10.3%,-5.85%,-21.9%
CC1CC(C)CN(S(=O)(=O)c2cc(Cl)c(Oc3ccc([N+](=O)[O-])cc3Cl)c(Cl)c2)C1 (centres undefined),7.8%,-28.3%,3.75%,34.4%,-11.3%,-2.45%

SMILES,growth inhibition [1],growth inhibition [2],growth inhibition [3],growth inhibition [4],growth inhibition [5],growth inhibition [6]
CCCCC(C(O)c1ccc(C(C)C)cc1)N(CC)CC (centres undefined),56.2%,34.1%,53.9%,9%,62.2%,38%
O=[N+]([O-])c1ccc(/C=C/c2csnn2)cc1,-16.7%,-31.8%,-13.8%,22%,2%,-24.6%
O=S(=O)(CCS(=O)(=O)c1ccccc1)c1ccccc1,-11.4%,-10.2%,-22.9%,-41.5%,-15.3%,-0.1%
CCCCCCc1c(C)nc(N)[nH]c1=O,7.55%,-3.85%,-13.4%,-67.7%,10%,-1.05%
CC(=O)O[C@@H]1[C@H]2[C@@H](OC(=O)c3ccccc3)[C@@H](C)C[C@]2(O)[C@H](OC(C)=O)[C@@]2(C)[C@@H]3C[C@@](C)(OC(C)=O)C[C@@H](OC(C)=O)[C@@]3(OC(C)=O)C[C@@]12C,-7.55%,-7.05%,-3.8%,-32.8%,-6.35%,-50.5%
C/C(CC(=O)Nc1ccc(Cl)c(Cl)c1)=N/NC(=O)C[N+](C)(C)C,-9.25%,-14.7%,-6.3%,26.6%,-14.8%,-6.1%
O=C(Nc1ccccc1)C(=O)Nc1ccccc1,5.4%,-18.1%,-8.05%,-12.7%,-10.9%,-4.25%
Cn1c2ccccc2c2[nH]c3ccccc3c(=O)c21,54.5%,16.4%,-15.1%,-8.95%,-11.4%,28.6%
CC(C)(C)[Si](C)(C)OCC1OC(n2cc(I)c(=O)[nH]c2=O)C(O[Si](C)(C)C(C)(C)C)C1O[Si](C)(C)C(C)(C)C (centres undefined),-19.2%,-16%,-18.2%,14.8%,11.9%,-33.5%
OC(C/C(=N\Nc1ccccc1)c1ccc(Br)cc1)(C(F)(F)F)C(F)(F)F,67.2%,97% (active),88.8% (active),85.7% (active),44.9%,96.5% (active)
COCC/C=C\CN(C(C)C)C(C)C,-9.5%,-13.3%,-0.4%,5.45%,3.5%,1.05%
Cn1c(=O)c2[nH]c(/N=N\n3ccc4ccccc43)nc2n(C)c1=O,2.1%,21.6%,-5.6%,-8.85%,24.6%,4.1%
COc1cc2c(c(OC)c1OC)-c1ccc(SC)c(=O)cc1[C@@H](NC(=O)C(F)(F)F)CC2,11.1%,-53.7%,-18.1%,-13.8%,-12.7%,-4.75%
Cc1cccc(NC(=O)COc2ccc(Cl)cc2)c1C,12.4%,8.6%,5.1%,-15.2%,13.1%,-4.7%
O=c1c(O)c(O)c1=O,1.3%,-7%,0.8%,0.7%,9.3%,-15.5%
CSc1nc(SC)c2cnn(C3OC(CO)C(O)C3O)c2n1 (centres undefined),12%,-1.1%,20.9%,3.25%,16.4%,33.4%
O=C(Nc1ccc2ccccc2c1)OC1CCS(=O)(=O)C1 (centres undefined),-0.75%,-3.9%,6.1%,20.4%,-1.8%,-8.25%
Nc1cc(=O)[nH]c(=S)n1-c1ccccc1,-7%,2.5%,-12.2%,-16.1%,-2.5%,-9.65%
O=C(NC(=O)c1cccc(Cl)c1)Nc1ccccc1,3.1%,-15.1%,-19.6%,-22%,-10.7%,-5.15%
